In all, about 63,000 compounds went through this assay and about 1,100 (1.7%) were called active. The sample holds actives, similar compounds and a random draw of the others, so the mix is not that of the screen. Potency and affinity values are given separately. Unmarked numbers belong to inactive results.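 Rule for the calls: active = compounds whose percent cytotoxicity in the single-dose primary screen, scaled between solvent and toxic-drug controls, exceeds 50; inactive = the rest.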
Assay: viability loss of HPDE-C7K cells – cell-based, fluorescence, HTS, primary screen (AID 431);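 note: 0% = DMSO solvent wells and 100% = doxorubicin-treated wells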
Settings: HPDE-C7K KRASV12 cells, Alamar Blue viability, 48 h; at 10 µM; active compounds read high

| SMILES | cytotoxicity |
| --- | --- |
| COC(=O)C(NC(C)=O)(Nc1ccccc1)C(=O)OC | 27.5% |
| CCOc1ccc(NC(=O)N2CCC(n3c(=O)[nH]c4ccccc43)CC2)cc1 | -0.2% |
| CCOc1ccc(S(=O)(=O)Nc2cc(Cl)ccc2O)cc1 | 64.5% (active) |
| Cc1cc(N2CCN(C(=O)c3ccco3)CC2)n2nc(C)c(-c3ccccc3)c2n1 | 13.2% |
| c1ccc(Cn2nnnc2CN2CCN(Cc3ccc4c(c3)OCO4)CC2)cc1 | -0.4% |
| COC(=O)c1ccc2c(=O)n(CCCCCC(=O)NCc3ccccn3)c(=O)[nH]c2c1 | 2.9% |
| CCc1ccc(Cn2nnc(C(=O)Nc3cccc(C)c3)c2N)cc1 | -0.7% |
| O=C(Nc1ccccc1C(=O)N1CCOCC1)c1ccco1 | 3.4% |
| COC(=O)C1=C(C)n2nnnc2NC1c1cc2ccccc2o1 (centres undefined) | 4.4% |
| Cc1ccc(Nc2cccccc2=O)cc1 | -1.6% |
| COC(=O)C1=C(C)N(c2cccc(Cl)c2)C(=O)C1 | -6.2% |
| COc1ccccc1CN(CC(=O)NCc1ccco1)C(=O)CNS(=O)(=O)c1ccccc1 | 1.2% |
| CCCC(C(=O)NCc1ccc(OC)cc1)N(Cc1ccco1)C(=O)c1snc(C(N)=O)c1N (centres undefined) | -4% |
| CCn1c(SCC(=O)Nc2oc(-c3ccccc3)c(-c3ccccc3)c2C#N)nnc1-c1ccco1 | 29.1% |
| O=C1c2ccccc2C(=O)N1CCCc1nc2ccccc2c(=O)n1CCCn1ccnc1 | -31.5% |
| c1ccc2c(c1)[nH]c1c(NCC3CCCO3)ncnc12 (centres undefined) | 6.1% |
| CCc1nc(OCCN(C)C)c2oc3ccccc3c2n1 | -2.7% |
| Cc1noc(C)c1CSc1nnc(-c2ccncc2)n1-c1cccc(Cl)c1C | -13.5% |
| c1ccc(CSc2nnc(-c3cccs3)n2Cc2ccco2)cc1 | -21.5% |
| O=C(Nc1nc2ccccc2n1CCN1CCCCC1)c1ccco1 | -5% |
| COc1ccc(-c2oc3ncn4nc(COc5ccccc5)nc4c3c2-c2ccc(OC)cc2)cc1 | 57.9% (active) |
| O=C(c1c[nH]c2ccccc12)C(O)C(c1ccccc1)N1CCOCC1 (centres undefined) | -15.9% |
| CCOC(=O)c1cc2c(=O)n3cccc(C)c3nc2n(C)c1=N | 58.1% (active) |
| COc1cccc(-c2nc(N3CCCCC3C)c3ccccc3n2)c1O (centres undefined) | 63.1% (active) |

| SMILES | cytotoxicity |
| --- | --- |
| CCN(CC)c1ccc2cc(C(=O)Nc3ccccn3)c(=O)oc2c1 | 18.9% |
| COc1ccc2c(c1)CCc1c(C(=O)Nc3ccn(Cc4ccc(C)cc4)n3)noc1-2 | -1.5% |
| Cc1nnc2n1N=CC=C(C(C)(C)C)S2 | -17.2% |
| COCCCNc1nc2c(c(=O)[nH]c(=O)n2C)n1CCCc1ccccc1 | -3.8% |
| CC1(C)Cc2c(c(N3CCOCC3)nc3snc(Br)c23)CO1 | -11% |
| CSc1nc(N)nc(SCC(=O)OC(C)C)c1C#N | -1.2% |
| CCOC(=O)C1CCN(C(=O)C2CC(=O)N(c3ccc(C)cc3)C2)CC1 (centres undefined) | -13.4% |
| Cc1ccc(NC(=O)c2cc(NC(=O)c3ccco3)ccc2N2CCCCC2)cc1 | 19.3% |
| COC(=O)c1[nH]c2ccc(C)cc2c1NS(=O)(=O)c1ccc(F)c(C)c1 | 10.9% |
| c1cnc(NCCNc2ncccn2)nc1 | -5.3% |
| O=C(Nc1nnc(C2CC2)o1)c1ccc(S(=O)(=O)N2CCCc3ccccc32)cc1 | 60.6% (active) |
| Cc1ccc(-c2cc(-c3ccccc3)c(C#N)c(N)n2)o1 | 10.2% |
| CC(=O)N1CCc2ccc(C(=O)CN3CCN(c4cccc(C)c4C)CC3)cc21 | -16.3% |
| N#Cc1c(NC(=O)Cn2c(=O)oc3ccccc32)oc(-c2ccccc2)c1-c1ccccc1 | 52% (active) |
| Cc1cc(=O)[nH]c(SCC(=O)N2CCN(C(c3ccccc3)c3ccccc3)CC2)n1 | -3.1% |
| Cc1cc(NCCCN)nc(-c2ccccc2O)n1 | 22.2% |
| CCOc1ccc2c(c1)N(C(=O)CN1C(=O)CCC1=O)C(C)(C)C=C2C | -12.2% |
| O=C(COC(=O)c1ccc(Br)c(S(=O)(=O)N2CCOCC2)c1)NCC1CCCO1 (centres undefined) | -3.7% |
| c1ccc(Nc2ccccc2Nc2ccccn2)nc1 | -10.1% |
| COc1ccc(-c2cc(C(F)(F)F)n3nc(C(=O)Nc4cc(C)on4)cc3n2)cc1OC | 8.1% |
| Cc1nc(Sc2nnnn2-c2ccccc2)c(C#N)c(C)c1C | -8% |
| COc1ccc(NC(=O)N(CCCN(C)C)Cc2cc3cc(OC)ccc3[nH]c2=O)cc1 | -3% |
| O=C(CSc1nc2ccccc2s1)Nc1ncccn1 | -2% |
| Cn1c(C(=O)NCCc2c[nH]c3ccccc23)cc2sccc21 | 6.9% |

| SMILES | cytotoxicity |
| --- | --- |
| O=C(Nc1cccc(Cl)c1N1CCCC1)c1ccc(Br)o1 | 93% (active) |
| COc1cccc(C(=O)N(CN2CCCC2=O)c2cccc(Cl)c2)c1 | -17.4% |
| c1coc(-c2nnc(SCc3cn4ccccc4n3)o2)c1 | -5.9% |
| CCN(CC)S(=O)(=O)c1ccc(NC(=O)Cn2c(=O)oc3ccccc32)cc1 | 1.6% |
| CCSc1nnc(NC(=O)C(C)(C(F)(F)F)C(F)(F)F)s1 | -1.2% |
| O=C1CSC(c2ccco2)N1 (centres undefined) | -1.3% |
| CCOc1ccc(C)cc1S(=O)(=O)N1CCCCC1 | 7.7% |
| CCCC(C(=O)NC1CCCC1)N(C(=O)Cn1nnc(-c2ccc(C)o2)n1)C1CCCC1 (centres undefined) | -0.4% |
| OCc1nnn(-c2cccc(C(F)(F)F)c2)c1CO | -2.5% |
| O=C(Nc1ccc(F)c(F)c1)NC1CCCCC1 | -0.5% |
| Cc1ccc2nc(N3CCC(C(=O)O)CC3)nc(-c3ccccc3)c2c1 | 1% |
| Cc1cc(S(=O)(=O)NCCN2CCOCC2)c(C)s1 | 1.5% |
| CNc1oc(Cc2cccc3ccccc23)nc1C#N | 14.7% |
| CN(Cc1ccccc1)C(=O)Nc1ccccc1 | 9.8% |
| CCCCNc1ncnc2c1cnn2-c1ccc(Cl)cc1 | 28.5% |
| Cc1c(C(=O)Nc2ccc(C(=O)O)cc2)cnn1C | 7.2% |
| COc1ccc(CCN2C(=O)c3[nH]nc(-c4ccccc4O)c3C2c2cccc(O)c2)cc1OC (centres undefined) | 63.4% (active) |
| COc1cccc(OCc2nc3ccccc3[nH]2)c1 | 10.6% |
| CCOC(=O)CS(=O)(=O)c1nc(-c2ccccc2)cc(C(F)(F)F)n1 | 34.5% |
| O=C(NCCCc1ccccc1)c1ccccc1O | -6.1% |
| c1ccc(Cn2ncc3c(NCc4ccco4)ncnc32)cc1 | 8.3% |
| CCOC(=O)c1[nH]c(C)c(C(=O)Nc2ccccc2C)c1C | 45.7% |
| COCCCn1cnc2c(c1=O)c1nc3ccccc3nc1n2-c1ccc(C)cc1 | -9.5% |
| O=C(Nc1ccc(S(=O)(=O)N2CCOCC2)cc1)c1ccc(Br)o1 | -9.2% |

| SMILES | cytotoxicity |
| --- | --- |
| CCOc1c(Br)cc(CNc2ncn[nH]2)cc1OC | 2.8% |
| Cc1ccc(NC(=O)c2cnn(-c3ccccc3)c2NC(=O)c2ccco2)cc1C | -1.9% |
| O=C1c2ccccc2-c2ncnc3cccc1c23 | -4.9% |
| Fc1ccc(Br)cc1C1C=C(c2ccc(Br)s2)Nc2ncnn21 (centres undefined) | 56.5% (active) |
| O=C(OCCCc1ccncc1)c1ccc(S(=O)(=O)N2CCOCC2)cc1 | -10.8% |
| C=CCSC1=N/C(=C\C=C\c2ccco2)C(=O)S1 | 33.1% |
| CCOc1ccc(OCC)c(NC(=O)CSc2nc3ccccc3c(=O)n2C)c1 | 16.7% |
| Cn1ccnc1Sc1nnnn1-c1ccccc1 | -9.8% |
| COc1cccc(-c2nnc(NC(=O)c3ccc(S(=O)(=O)N4CC(C)OC(C)C4)cc3)o2)c1 (centres undefined) | -4.2% |
| CCOC(=O)CN(C(=O)CSc1nnc(-c2ccc(OC)c(OC)c2)o1)c1ccc(F)cc1 | -21.9% |
| COc1cccc(C(=O)CSc2nnc(CNc3nc(-c4ccccc4)cs3)n2C)c1 | -0.3% |
| COc1ccc(NS(=O)(=O)c2ccc3oc4ccccc4c3c2)cn1 | 35.2% |
| COC(=O)Cc1cc(=O)n(-c2nc3ccccc3s2)[nH]1 | 87.9% (active) |
| O=C(Nc1ccccn1)c1ccc2ccccc2n1 | -3.6% |
| COc1cc2nc(-c3ccccc3)nc(N3CCCC3)c2cc1OC | 27.3% |
| Cc1c(NC(=O)COC(=O)C2CC3C=CC2C3)c(=O)n(-c2ccccc2)n1C (centres undefined) | -2.3% |
| O=C(NCC1CCCO1)C1C2C=CC3(CN(Cc4cccs4)C(=O)C13)O2 (centres undefined) | -19.1% |
| CC(=O)C1=C(C)NC(SCC(=O)c2ccc(Cl)c(Cl)c2)=C(C#N)C1c1ccco1 (centres undefined) | 77.4% (active) |
| C/C=C/Cn1c(SCc2ccc(C)cc2)nc2c1c(=O)[nH]c(=O)n2C | 57.9% (active) |
| Cc1cc(=S)n(-c2ccccc2)n1C | -7.8% |
| O=C(CCN1CCc2ccccc21)c1ccc2c(c1)OCCO2 | 4.4% |
| O=S(=O)(c1ccc2nc(Cc3ccccc3)[nH]c2c1)N1CCOCC1 | 2.7% |

From PubChem BioAssay AID431 (Sanford-Burnham Center for Chemical Genomics, 2006)
